# Assay results published in PubChem BioAssay AID651820 (National Center for Advancing Translational Sciences (NCATS), 2012).
# The whole screen tested about 340,000 compounds, of which about 12,000 (3.5%) were called active. Not shown: some 18% with an inconclusive outcome. Calls follow the shape of the dose curve; as a rule, active = well fitted inhibition curve with a large enough effect; inconclusive = small, poorly fitted or top-dose-only effect, or another doubt; inactive = no such curve, though single readings can be large or run the other way. The full list was thinned out, with actives kept by preference.
# Assay: qHTS Assay for Inhibitors of Hepatitis C Virus (HCV)
# Conditions: Huh7.5.1 HCVcc-Cre infection, luciferase reporter, 44 h; series mostly up to 41.8 µM; activity change, negative = inhibition: at the top concentration
# Procedure, shortened: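 Cells (1,000/well) were plated 4 h before compound, then infected with HCVcc-Cre virus (~0.5 moi). After 44 h further culture, infection was read as luciferase luminescence following a 15 min substrate incubation at room temperature.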
# % is scaled to controls: 0 for no effect and ±100 for the full control effect; potency is read from the fitted curve at half-maximal effect.
Compound,"activity change, negative = inhibition",Potency
COC(=O)[C@]1(C)CCC[C@@]2(C)C3CC[C@]4(OC(C)=O)C[C@@]3(CCC21)CC4=NO (stereo not given in full),0.298% (inactive),
COc1ccc(CCNC(=O)CS(=O)(=O)Cc2nc(-c3ccc(C)cc3)oc2C)cc1OC,-21.3% (inactive),
O=C(NCCCN1CCOCC1)c1ccc(N2CCCC2)c([N+](=O)[O-])c1,1.42% (inactive),
C/C=C/c1ccc(OCCOc2ccc(C=O)cc2OC)c(OC)c1,0.431% (inactive),
CCOC(=O)CCCCCC(=O)Nc1ccc2c(c1)CC(=O)N([C@@H](C)CO)C[C@H](C)[C@@H](CN(C)Cc1ccccc1)O2,0.684% (inactive),
CCC(C)N(C(=O)CSc1nnnn1-c1ccccc1OC)C1CCS(=O)(=O)C1 (stereo not given),-3.37% (inactive),
Cn1cccc1C(=O)Nc1nccs1,-12.1% (inactive),
COc1ccc(CNc2nc3c(c(=O)[nH]c(=O)n3C)n2Cc2ccccc2)cc1,-2.18% (inactive),
CCOc1ccc(C(C)NC(=O)CN2C(=O)NC3(CCCCC3)C2=O)cc1OCC (stereo not given),-0.805% (inactive),
CC(=O)Nc1ccc(SC[C@H](Cc2ccccc2)N2CC[C@@H](C)CCC2=O)cc1,17.1% (inactive),
Cc1nc2ccccc2c2oc(C(=O)NCCCN3CCC(C)CC3)cc12,-20.7% (inactive),
O=S(=O)(Nc1ccc(O)c2ccccc12)c1ccc(OC(F)(F)F)cc1,-0.296% (inactive),
CCOc1ccccc1Nc1nnc(SCC(=O)NCC2CCCO2)s1 (stereo not given),-2.14% (inactive),
CC(=O)c1c(C)oc2ccc(NS(=O)(=O)c3ccc(C(=O)O)cc3)cc12,3.69% (inactive),
CCCc1cc(=O)[nH]c2nnc(SCC(=O)Nc3nnc(SCC)s3)n12,13.1% (inactive),
CCc1noc(C)c1C(=O)N1CCCC(N2CCN(c3ccc(F)cc3)CC2)C1 (stereo not given),-13.5% (inactive),
CC(=O)c1cccc(NC(=O)c2ccncc2)c1,1.02% (inactive),
CN(CC(=O)NCCc1ccc(S(N)(=O)=O)cc1)CC(=O)Nc1ccc(F)c(F)c1F,-10.3% (inactive),
COC(=O)c1sccc1NC(=O)c1cc(OC)c(OC)c(OC)c1,-10.6% (inactive),
CCOC(=O)c1c(NC(=O)CSc2nnc(CN3CCOCC3)n2C)sc2c1CCCC2,,22.4 µM (active)
CCC1(CC)NC(=O)N(CC(=O)OCC(=O)c2cc(C)c(C)cc2C)C1=O,0.464% (inactive),
Cc1ccc(-c2nc(CSCC(=O)NC3CCN(Cc4ccccc4)CC3)c(C)o2)cc1,,12.6 µM (active)

Compound,"activity change, negative = inhibition",Potency
CC(Sc1nnc(-c2cccs2)n1C1CC1)C(=O)NCC1CCCO1 (stereo not given),20.4% (inactive),
CCN(CC)c1ccc(/C=N/NC(=O)CNC(=O)c2cccnc2)cc1,5.9% (inactive),
Cc1ccc(-c2cc(C(=O)N3CCC4(CC3)OCCO4)no2)cc1,-6.91% (inactive),
Cc1c(Cc2ccccc2)c(=O)oc2cc(OCC(N)=O)ccc12,-5.76% (inactive),
Cc1ccc(N(Cc2cc3ccccc3[nH]c2=O)C(=O)c2cccs2)cc1,-18.6% (inactive),
COc1ccc(-c2cc(C(=O)N3CCN(c4ccc(F)cc4)CC3)no2)cc1,,22.4 µM (active)
O=C(NCCCc1ccccc1)C(=O)NCC1OCCN1S(=O)(=O)c1ccccc1 (stereo not given),-12.1% (inactive),
CC(=O)c1c(C)[nH]c(C(=O)N2CCN(S(=O)(=O)c3ccc(F)c(F)c3)CC2)c1C,19.1% (inactive),
CC(C)(C)NCCCOc1ccc(Cl)cc1C(C)(C)C,,5.01 µM (active)
O=C(COc1ccc([N+](=O)[O-])cc1)Nc1ccc(N2CCCC2)cc1,2.94% (inactive),
COc1ccc(CCNc2ncnc3c2nnn3Cc2ccccc2)cc1,-8.73% (inactive),
COc1ccc(-c2c(C)cc3oc(=O)cc(-c4ccccc4)c3c2C)cc1OC,,11.2 µM (active)
CCCCCCCCCCCCN1[C@@H](CC(C)=O)c2cc(F)cc(F)c2S1(=O)=O,7.87% (inactive),
CN(C)/N=C/c1cn(-c2ccccc2)nc1-c1cccnc1,-5.06% (inactive),
CC(=O)NC(CC(=O)Nc1ccc(S(=O)(=O)N2CCOCC2)cc1)c1ccccc1 (stereo not given),-6.34% (inactive),
COc1ccc(NC(=O)c2cccc(Cl)c2)c[n+]1[O-],,3.16 µM (active)
COc1ccc(OC)c(C(c2nnnn2C(C)(C)C)N2CCc3ccccc3C2)c1 (stereo not given),,7.94 µM (active)
NS(=O)(=O)c1ccc(CCNC(=O)CN2C(=O)c3ccccc3S2(=O)=O)cc1,2.87% (inactive),
CCOc1ccc(Br)cc1S(=O)(=O)Nc1ccc(S(=O)(=O)Nc2cc(C)on2)cc1,4.99% (inactive),
CCn1c(SCC(=O)NCC2CCCO2)nc2cc(S(=O)(=O)N3CCCCC3)ccc21 (stereo not given),-16.5% (inactive),
CCN(Cc1ccccc1)S(=O)(=O)c1cc2c3c(c1)CCN3C(=O)CC2,18.5% (inactive),
COC(=O)C1=C(C)NC(=S)NC1c1ccc(OCC(=O)N2CC(C)OC(C)C2)c(OC)c1 (stereo not given),10.3% (inactive),

Compound,"activity change, negative = inhibition",Potency
O=C1NCC(c2ccccc2)(c2ccccc2)C(=O)N1,38.7% (inactive),
COC(C[C@@H]1O[C@@H]1C(=O)[C@H](C)OCc1ccccc1)OC,18.8% (inactive),
COc1cccc(N2CC(NC(=O)c3ccc4ccccc4c3)CC2=O)c1 (stereo not given),15.5% (inactive),
CC[C@@H](C)[C@@H]1CN([C@@H](C)CN2CCC[C@H]2CN2C(N)=NC[C@H]2C(C)C)C(=N)N1CCc1ccc(Cl)c(Cl)c1,-49.6% (inactive),
CCc1ccccc1NC1c2ccccc2C(=O)N1c1cccnc1 (stereo not given),11.1% (inactive),
Cc1nc(Nc2ccccc2F)c2nnn(Cc3ccccc3Cl)c2n1,6.92% (inactive),
O=C(CN1C(=O)NC2(CCOc3ccccc32)C1=O)Nc1cccc([N+](=O)[O-])c1 (stereo not given),-16.3% (inactive),
CCOc1ccc(NC(=O)COc2ccc(C(=O)NC3CCCc4ccccc43)cc2OC)cc1 (stereo not given),1.4e-06% (inactive),
CCCn1c(N)c(N(CCOC)C(=O)C2CCCC2)c(=O)[nH]c1=O,11.3% (inactive),
O=C(NNS(=O)(=O)c1c(F)cc(F)c(Cl)c1F)C12CC3CC(CC(C3)C1)C2,6.17% (inactive),
CC1CCCCC1NCC(=O)Nc1ccccc1C(=O)Nc1ccccc1 (stereo not given),,0.891 µM (active)
O=C(c1ccc(Cl)cc1)c1ccc(OCC(O)CN2CCCCC2)cc1 (stereo not given),,14.1 µM (active)
CC(C)c1ccc(C=NNc2ccc([N+](=O)[O-])cn2)cc1,-13.8% (inactive),
Clc1ncn(CCOc2ccccc2)c1Cl,29% (inactive),
CC(C)(C)c1ccc(OC2=CS(=O)(=O)c3ccccc32)cc1,-5.07% (inactive),
COc1ccccc1C(=O)NCC(=O)OCC(=O)Nc1nnc(-c2ccccc2)o1,14.5% (inactive),
Cc1cc(Nc2ccc(N3CCOCC3)cc2)c2cccc(C)c2n1,-9.69% (inactive),
CN(C)c1nc(N)nc(CSc2nnnn2-c2cccc3ccccc23)n1,,3.16 µM (active)
CC1CC(C)(C)CC2(C1)NC(=O)N(CC(=O)Nc1nccs1)C2=O (stereo not given),21.6% (inactive),
O=C(CN1CCOCC1)Nc1cc(Cl)ccc1Cl,0.835% (inactive),
Cc1c(NS(=O)(=O)c2cc(C(=O)NCCc3ccc(F)cc3)cc(Cl)c2Cl)c(=O)n(-c2ccccc2)n1C,14.6% (inactive),
